Values joined by “and” are separate entries in the source; they are usually repeats but may differ in a detail not shown here. Identical values can stand only once. Inconclusive results are not listed. Some compounds were tested as several samples or in several runs, with calls that do not always agree. Active and inactive are the calls of the source. Unless noted, the call rests on the fitted dose curve; in most records, active means well fitted curve in the direction sought with a large enough effect in the repeat runs; inconclusive means weak or mixed curves; inactive means no such curve, though single readings can be large; an effect the other way counts as inactive or inconclusive.

The nature of test [1]: Human pregnane X receptor (PXR) small molecule agonists, qHTS cell viability counter screen (AID 1346977). Further: nearly all actives have a fitted effect of over 50% in size. The method, boiled down: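 Measures live-cell protease fluorescence (CellTiter-Fluor) in PXR-Luc HepG2 cells treated 24hr with compounds at 37C. Cells had 5hr to attach before pin transfer of DMSO solutions.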
A short description of test [2]: Caspase-3/7 induction in HepG2 cells by small molecules, qHTS assay (AID 1346978). Further: nearly all actives have a fitted effect of over 15% in size. Put shortly:
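Wild-type HepG2 cells, 2,000/well, settled 5 hr at 37 C and 5% CO2, then compound-treated for 17 hr; caspase-3/7 activity read by luminescent Caspase-Glo 3/7 after 30 min at room temperature.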
For orientation: Quantitative high-throughput screening tests each substance at several concentrations.

Test [3] can be described thus: Caspase-3/7 induction in CHO-K1 cells by small molecules, qHTS cell viability counter screen (AID 1346979). Further: nearly all actives have a fitted effect of over 35% in size. Further: potency means the concentration at half of the fitted maximal effect. Put shortly:
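In the same wells as the caspase read, viability of compound-treated wild-type CHO-K1 cells was assessed using CellTiter-Fluor, added after 16hr at 37C and measured by fluorescence following 1hr further incubation.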

A short description of test [4]: Caspase-3/7 induction in CHO-K1 cells by small molecules, qHTS assay (AID 1346980). Further: nearly all actives have a fitted effect of over 15% in size. The method, boiled down:
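Wild-type CHO-K1 cells exposed to compounds for 17hr at 37 C, 5% CO2. Caspase-3/7 activity then measured by Caspase-Glo 3/7 luminescence after 30min at room temperature.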

Test [5] can be described thus: Caspase-3/7 induction in HepG2 cells by small molecules, qHTS cell viability counter screen (AID 1346981). Further: series mostly up to about 92 µM; nearly all actives have a fitted effect of over 30% in size. The method, boiled down: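 Cell viability is measured as a cytotoxicity counter screen alongside the Caspase-Glo 3/7 readout in identical wells. Wild-type HepG2 cells are treated with test compounds for 16 hr at 37 C before CellTiter-Fluor addition and a 1-hr incubation.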

Test [6] addresses Nuclear receptor subfamily 1 group I member 2 (Homo sapiens) (UniProt O75469). The test is described as follows: Human pregnane X receptor (PXR) small molecule agonists, qHTS assay (AID 1346982). Further: nearly all actives have a fitted effect of over 35% in size. Further: potency means the concentration at half of the fitted maximal effect. Put shortly: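 Cells: HepG2 stably carrying PXR-Luc. Medium held 5% charcoal-stripped FBS. Compounds in DMSO added after 5 hr plating, incubated 24 hr, then luminescence quantified with ONE-Glo.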

The target in test [7] is Acetylcholinesterase (Homo sapiens) (UniProt P22303). The test is described as follows: Acetylcholinesterase (AChE) small molecule antagonists: colormetric cell-based qHTS assay (AID 1347395; calls by dose curve; further: nearly all actives have a fitted effect of over 30% in size; further: potency means the concentration at half of the fitted maximal effect). The method, boiled down: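 Endogenous AChE of human neuroblastoma SH-SY5Y cells was measured with an Ellman-type DTNB/acetylthiocholine mix. Compound pretreatment lasted 30 min at 37 C; substrate reaction ran 90 min at 37 C.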

The target is the same in test [8]. The test is described as follows: Acetylcholinesterase (AChE) small molecule antagonists: enzyme-based qHTS assay (AID 1347397; calls by dose curve; further: nearly all actives have a fitted effect of over 55% in size; further: potency means the concentration at half of the fitted maximal effect). The note with it: Potency: AChE enzyme activity inhibition. The method, boiled down:
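Colorimetric DTNB read-out of thiocholine released from acetylthiocholine by recombinant human AChE (50 mU/mL as dispensed). Compounds were preincubated 30 min at RT before substrate/DTNB addition, with a 10 min RT reaction.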

Test [9] shares this target. The test is described as follows: Acetylcholinesterase (AChE) small molecule antagonists: fluorescence cell-based qHTS assay (AID 1347398; calls by dose curve; further: nearly all actives have a fitted effect of over 50% in size; further: potency means the concentration at half of the fitted maximal effect). The note with it: Potency: AChE activity. The method, boiled down:
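SH-SY5Y, 2,000 cells/well, attached overnight; cmpd 30 min 37 C; acetylthiocholine/Thiolite Green cocktail 40 min RT; fluorescence Ex/Em 490/520 nm.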

The target is the same in test [10]. As to the kind of experiment: Acetylcholinesterase (AChE) small molecule antagonists: enzyme-based qHTS assay with human liver microsomes (AID 1347399; calls by dose curve; further: nearly all actives have a fitted effect of over 60% in size; further: potency means the concentration at half of the fitted maximal effect). The note with it: Potency: qHTS inhibition. Put shortly: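 Recombinant human AChE (50 mU/mL in the enzyme mix) and human liver microsomes (0.25 mg/mL final) were preincubated with compound and NADPH (0.25 mg/mL final) for 30 min at 37 C. Acetylthiocholine/DTNB was then added; thiocholine was read colorimetrically after 10 min at room temperature.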

The target of test [11] is Cytochrome P450 2D6 (Homo sapiens) (UniProt P10635). The test is described as follows: Cytochrome P450 Family 2 Subfamily D Member 6 (CYP2D6) small molecule antagonists: luciferase reporter qHTS assay (AID 1671196). Further: nearly all actives have a fitted effect of over 50% in size. Further: potency means the concentration at half of the fitted maximal effect. Put shortly: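 Enzyme and proluciferin substrate were first combined with test chemical for 10 min at room temperature. Adding NADPH regeneration solution started a 1 h reaction, stopped with luciferin detection reagent and read by luminescence 20 min later.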
Background: Reporter assays use an easily measured gene product as a stand-in for the process of interest.

In test [12] the target is Cytochrome P450 2C19 (Homo sapiens) (UniProt P33261). As to the kind of experiment: Cytochrome P450 Family 2 Subfamily C Member 19 (CYP2C19) small molecule antagonists: luciferase reporter qHTS assay (AID 1671197). Further: nearly all actives have a fitted effect of over 65% in size. Further: potency means the concentration at half of the fitted maximal effect. The method, boiled down:
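CYP2C19 P450-Glo, 1536-well qHTS. Cpd + enzyme/proluciferin substrate 10 min RT; + NADPH regen, 37C 1 h; stop with luciferin detection reagent, 20 min RT, luminescence (RLU). Pos ctrl ketoconazole.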

For test [13], the target named is Cytochrome P450 2C9 (Homo sapiens) (UniProt P11712). As to the kind of experiment: Cytochrome P450 Family 2 Subfamily C Member 9 (CYP2C9) small molecule antagonists: luciferase reporter qHTS assay (AID 1671198). Further: nearly all actives have a fitted effect of over 50% in size. Further: potency means the concentration at half of the fitted maximal effect. Put shortly:
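P450-Glo proluciferin substrate with CYP2C9 enzyme; 10 min RT preincubation, then NADPH regeneration 1 h at 37C; luciferin detection reagent 20 min RT, luminescence in relative luminescence units.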

For test [14], the target named is Voltage-gated inwardly rectifying potassium channel KCNH2 (Homo sapiens) (UniProt Q12809). The test is described as follows: Human Ether-a-go-go-Related Gene (hERG) channel small molecule antagonists: fluorescence cell-based qHTS assay (AID 1671200). The method, boiled down:
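Quantitative HTS in hERG-U2OS cells: thallium entry through the channel reports activity, read as continuous 480/540 nm fluorescence over 2 min after stimulus addition.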
Background: hERG is a cardiac potassium channel; its block is linked to QT prolongation.

Test [15] has as its target Cytochrome P450 1A2 (Homo sapiens) (UniProt P05177). As to the kind of experiment: Cytochrome P450 Family 1 Subfamily A Member 2 (CYP1A2) small molecule antagonists: luciferase reporter qHTS assay (AID 1671199). Further: nearly all actives have a fitted effect of over 50% in size. Further: potency means the concentration at half of the fitted maximal effect. The method, boiled down:
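Compounds were incubated with CYP1A2 and a luminogenic proluciferin substrate for 10 min at room temperature before the reaction was started with NADPH regeneration solution. After 1 h, detection reagent was added and light output, proportional to CYP activity, was recorded.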

Test [16] addresses Cytochrome P450 3A4 (Homo sapiens) (UniProt P08684). The test is described as follows: Cytochrome P450 Family 3 Subfamily A Member 4 (CYP3A4) small molecule antagonists: luciferase reporter qHTS assay (AID 1671201). Further: nearly all actives have a fitted effect of over 50% in size. Further: potency means the concentration at half of the fitted maximal effect. The method, boiled down:
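Inhibition of CYP3A4 is measured as loss of light: the enzyme converts a proluciferin substrate to luciferin, detected luminescently. Reaction ran 1 h at room temperature with NADPH regeneration after a 10 min compound preincubation.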

Cytochrome P450 2D6 (Homo sapiens), sequence (P10635 whole entry, looked up): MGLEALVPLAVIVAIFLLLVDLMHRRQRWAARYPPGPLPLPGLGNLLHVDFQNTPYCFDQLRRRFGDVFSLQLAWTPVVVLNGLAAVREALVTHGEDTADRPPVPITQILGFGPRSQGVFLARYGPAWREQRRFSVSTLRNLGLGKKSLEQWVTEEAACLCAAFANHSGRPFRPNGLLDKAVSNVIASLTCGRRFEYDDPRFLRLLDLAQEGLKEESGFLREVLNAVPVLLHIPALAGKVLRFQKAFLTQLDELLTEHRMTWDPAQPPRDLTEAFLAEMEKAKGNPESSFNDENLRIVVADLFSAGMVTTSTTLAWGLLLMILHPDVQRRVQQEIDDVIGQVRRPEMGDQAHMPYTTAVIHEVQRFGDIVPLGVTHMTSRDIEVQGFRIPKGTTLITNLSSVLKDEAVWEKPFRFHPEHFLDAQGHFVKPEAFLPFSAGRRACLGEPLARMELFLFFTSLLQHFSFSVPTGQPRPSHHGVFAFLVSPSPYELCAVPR
Cytochrome P450 2C9 (Homo sapiens), sequence (P11712 whole entry, looked up): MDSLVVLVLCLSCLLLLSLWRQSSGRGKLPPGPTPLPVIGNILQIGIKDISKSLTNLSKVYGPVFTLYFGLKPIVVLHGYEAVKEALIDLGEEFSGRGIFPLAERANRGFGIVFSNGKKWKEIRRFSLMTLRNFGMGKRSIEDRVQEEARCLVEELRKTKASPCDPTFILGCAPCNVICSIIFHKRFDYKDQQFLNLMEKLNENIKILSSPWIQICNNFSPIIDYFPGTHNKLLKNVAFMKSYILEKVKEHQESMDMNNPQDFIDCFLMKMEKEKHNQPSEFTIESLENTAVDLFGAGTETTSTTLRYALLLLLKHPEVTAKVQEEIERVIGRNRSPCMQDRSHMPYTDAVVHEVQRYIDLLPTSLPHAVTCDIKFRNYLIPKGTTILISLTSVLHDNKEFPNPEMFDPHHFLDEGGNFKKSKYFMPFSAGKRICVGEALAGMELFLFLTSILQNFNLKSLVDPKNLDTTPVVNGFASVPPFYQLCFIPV
Voltage-gated inwardly rectifying potassium channel KCNH2 (Homo sapiens), sequence (Q12809 whole entry, looked up): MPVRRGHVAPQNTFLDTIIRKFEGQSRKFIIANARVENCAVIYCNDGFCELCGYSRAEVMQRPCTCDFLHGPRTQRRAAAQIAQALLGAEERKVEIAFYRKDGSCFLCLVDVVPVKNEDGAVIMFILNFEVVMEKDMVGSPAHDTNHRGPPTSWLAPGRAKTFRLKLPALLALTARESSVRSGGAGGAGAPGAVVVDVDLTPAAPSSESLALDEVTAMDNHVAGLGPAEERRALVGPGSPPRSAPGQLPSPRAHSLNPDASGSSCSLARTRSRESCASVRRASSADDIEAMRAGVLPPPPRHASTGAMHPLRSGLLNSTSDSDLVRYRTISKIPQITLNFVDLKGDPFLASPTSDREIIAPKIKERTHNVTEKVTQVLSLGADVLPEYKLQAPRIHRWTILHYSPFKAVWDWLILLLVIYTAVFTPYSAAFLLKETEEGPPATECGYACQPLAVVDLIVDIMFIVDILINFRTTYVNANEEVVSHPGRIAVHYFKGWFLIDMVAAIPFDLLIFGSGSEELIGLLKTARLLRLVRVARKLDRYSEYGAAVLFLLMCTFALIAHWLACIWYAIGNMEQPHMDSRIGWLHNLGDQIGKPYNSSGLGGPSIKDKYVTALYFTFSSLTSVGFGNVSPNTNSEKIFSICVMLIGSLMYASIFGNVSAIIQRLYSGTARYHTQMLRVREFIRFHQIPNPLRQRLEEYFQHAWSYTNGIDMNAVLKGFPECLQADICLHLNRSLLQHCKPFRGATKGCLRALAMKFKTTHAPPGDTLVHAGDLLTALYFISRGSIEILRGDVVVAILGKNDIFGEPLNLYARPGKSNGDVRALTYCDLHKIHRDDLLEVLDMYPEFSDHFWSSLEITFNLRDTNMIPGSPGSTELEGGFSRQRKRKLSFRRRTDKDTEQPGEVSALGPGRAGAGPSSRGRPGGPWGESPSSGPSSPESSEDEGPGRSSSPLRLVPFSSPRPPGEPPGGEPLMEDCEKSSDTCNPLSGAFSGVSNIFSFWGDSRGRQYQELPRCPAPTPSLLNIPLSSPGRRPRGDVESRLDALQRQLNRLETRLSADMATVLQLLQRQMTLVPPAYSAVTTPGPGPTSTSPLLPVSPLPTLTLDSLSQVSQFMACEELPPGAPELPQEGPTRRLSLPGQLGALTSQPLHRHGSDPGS
Cytochrome P450 1A2 (Homo sapiens), sequence (P05177 whole entry, looked up): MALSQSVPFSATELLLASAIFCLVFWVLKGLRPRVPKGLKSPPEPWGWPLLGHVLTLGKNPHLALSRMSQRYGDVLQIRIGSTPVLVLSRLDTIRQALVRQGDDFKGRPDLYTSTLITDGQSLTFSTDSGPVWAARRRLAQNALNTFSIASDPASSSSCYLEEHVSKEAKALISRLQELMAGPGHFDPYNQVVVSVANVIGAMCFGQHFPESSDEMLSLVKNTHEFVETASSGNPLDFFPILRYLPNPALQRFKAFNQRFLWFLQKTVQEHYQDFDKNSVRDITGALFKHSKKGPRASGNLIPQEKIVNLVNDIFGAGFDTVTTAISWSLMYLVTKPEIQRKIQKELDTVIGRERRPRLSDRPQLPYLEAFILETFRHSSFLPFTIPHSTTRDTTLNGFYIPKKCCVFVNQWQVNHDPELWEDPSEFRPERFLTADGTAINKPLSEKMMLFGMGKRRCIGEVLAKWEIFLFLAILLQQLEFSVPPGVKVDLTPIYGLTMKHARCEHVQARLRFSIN
Cytochrome P450 2C19 (Homo sapiens), sequence (P33261 whole entry, looked up): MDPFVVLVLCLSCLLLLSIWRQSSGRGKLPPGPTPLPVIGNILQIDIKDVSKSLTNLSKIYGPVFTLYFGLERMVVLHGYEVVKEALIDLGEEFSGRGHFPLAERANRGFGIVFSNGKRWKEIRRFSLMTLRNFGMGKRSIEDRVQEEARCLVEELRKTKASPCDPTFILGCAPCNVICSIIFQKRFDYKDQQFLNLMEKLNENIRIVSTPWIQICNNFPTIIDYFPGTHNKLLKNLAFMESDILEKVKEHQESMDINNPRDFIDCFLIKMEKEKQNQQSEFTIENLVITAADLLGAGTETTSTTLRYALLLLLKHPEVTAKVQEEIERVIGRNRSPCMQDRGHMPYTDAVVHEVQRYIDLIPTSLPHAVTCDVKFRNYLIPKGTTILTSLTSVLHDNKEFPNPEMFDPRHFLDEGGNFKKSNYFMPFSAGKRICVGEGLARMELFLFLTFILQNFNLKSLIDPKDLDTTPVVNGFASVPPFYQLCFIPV
Cytochrome P450 3A4 (Homo sapiens), sequence (P08684 whole entry, looked up): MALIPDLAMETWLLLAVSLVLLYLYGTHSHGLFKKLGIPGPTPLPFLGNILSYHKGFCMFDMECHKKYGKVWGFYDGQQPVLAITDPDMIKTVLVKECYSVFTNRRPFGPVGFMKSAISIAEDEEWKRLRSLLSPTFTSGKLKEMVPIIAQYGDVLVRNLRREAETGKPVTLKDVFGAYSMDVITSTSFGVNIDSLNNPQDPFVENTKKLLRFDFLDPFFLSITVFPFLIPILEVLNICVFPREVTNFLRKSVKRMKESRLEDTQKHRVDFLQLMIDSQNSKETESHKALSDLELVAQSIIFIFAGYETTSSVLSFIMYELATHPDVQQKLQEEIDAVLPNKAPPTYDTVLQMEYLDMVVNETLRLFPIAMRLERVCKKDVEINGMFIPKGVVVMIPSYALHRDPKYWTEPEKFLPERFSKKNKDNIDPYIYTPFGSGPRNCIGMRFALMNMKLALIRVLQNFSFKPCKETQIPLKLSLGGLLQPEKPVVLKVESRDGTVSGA
Nuclear receptor subfamily 1 group I member 2 (Homo sapiens), sequence (O75469 whole entry, looked up): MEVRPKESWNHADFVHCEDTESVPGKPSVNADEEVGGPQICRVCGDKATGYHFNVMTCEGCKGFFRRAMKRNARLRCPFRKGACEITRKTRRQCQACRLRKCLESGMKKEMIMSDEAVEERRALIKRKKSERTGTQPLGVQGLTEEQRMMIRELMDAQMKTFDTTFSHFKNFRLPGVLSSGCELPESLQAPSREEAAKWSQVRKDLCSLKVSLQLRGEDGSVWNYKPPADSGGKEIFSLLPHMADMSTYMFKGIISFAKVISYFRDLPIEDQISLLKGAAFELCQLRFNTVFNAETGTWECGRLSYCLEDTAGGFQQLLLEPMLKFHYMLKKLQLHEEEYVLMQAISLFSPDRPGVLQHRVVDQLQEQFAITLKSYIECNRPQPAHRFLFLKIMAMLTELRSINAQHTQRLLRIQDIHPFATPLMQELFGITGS
Acetylcholinesterase (Homo sapiens), sequence (P22303 whole entry, looked up): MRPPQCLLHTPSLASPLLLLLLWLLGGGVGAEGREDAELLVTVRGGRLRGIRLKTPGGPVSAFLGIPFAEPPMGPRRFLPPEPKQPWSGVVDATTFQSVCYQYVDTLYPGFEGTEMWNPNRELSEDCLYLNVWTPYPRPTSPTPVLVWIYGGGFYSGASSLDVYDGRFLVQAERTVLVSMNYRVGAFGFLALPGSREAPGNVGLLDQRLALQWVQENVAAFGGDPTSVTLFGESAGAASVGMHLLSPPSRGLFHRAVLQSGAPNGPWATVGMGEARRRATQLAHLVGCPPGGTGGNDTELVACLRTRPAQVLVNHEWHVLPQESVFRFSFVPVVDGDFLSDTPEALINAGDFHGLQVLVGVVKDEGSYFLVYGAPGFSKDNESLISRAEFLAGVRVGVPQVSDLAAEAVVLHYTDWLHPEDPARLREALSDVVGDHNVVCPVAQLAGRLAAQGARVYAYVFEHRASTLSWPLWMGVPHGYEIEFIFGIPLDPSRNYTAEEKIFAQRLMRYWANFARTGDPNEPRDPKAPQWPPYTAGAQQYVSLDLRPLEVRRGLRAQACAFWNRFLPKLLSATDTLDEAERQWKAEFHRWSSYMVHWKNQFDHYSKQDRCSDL

For the molecule `CNC(=O)CSP(=S)(OC)OC`, the Potency result in [1], in test [2], in [4], in test [5], in test [7] and in test [8] was “inactive” each time. Moreover, the Potency entry in test [9], in [10] and in test [14] was “inactive” in each case. Moreover, the Potency in [3] was 14.1 µM (active) and inactive; in [6], 62.8 µM (active) and inactive; in [11], “inactive and 35.5 µM (active)”; in [12], 10.3 µM (active) and 20 µM (active); in [13], 36.6 µM (active) and 20 µM (active).
Regarding `O=NN(c1ccccc1)c1ccccc1`, the Potency result in test [1], in test [2], in test [3], in test [4], in [5] and in [6] was “inactive” throughout. The Potency entry in test [7], in test [8], in test [9], in test [10] and in [14] was “inactive” each time. For the same molecule, the Potency in [11] was 21.9 µM (active) and inactive; in test [12], 39 µM (active) and 35.6 µM (active); in test [13], 34.8 µM (active) and 63.3 µM (active); in [15], 34.8 µM (active).
As to `CC(C)(C#N)N=NC(C)(C)C#N`, the Potency result in test [1], in test [2], in test [3], in test [4], in test [5] and in [6] was “inactive” each time. The Potency result in [7], in test [8], in test [9], in [10], in test [11] and in test [12] was “inactive” each time. The Potency entry in test [13], in [15], in test [14] and in test [16] was “inactive” in each case.
Take `Nc1ccc2ccccc2c1`: the Potency entry in [1], in [2], in test [3], in [4], in [5] and in test [7] was “inactive” in each case. Besides, the Potency result in test [8], in test [9], in [10] and in [14] was “inactive” each time. Also, the Potency in test [6] was 46.9 µM (active) and 43.3 µM (active); in test [11] it was 24.3 µM (active) and 15.9 µM (active); in test [12] it was 9.69 µM (active) and 31.7 µM (active); in [13], 27.3 µM (active) and 31.7 µM (active); in test [15], 1.72 µM (active) and 2 µM (active); in test [16] it was 19.3 µM (active) and 17.8 µM (active).
With `CCOP(=S)(OCC)OP(=S)(OCC)OCC`, the Potency result in [1], in test [2], in [3], in test [4], in test [5] and in test [6] was “inactive” each time. Further, the Potency entry in test [11] and in [14] was “inactive” throughout. The Potency was 8.18 µM (active) and 5.03 µM (active) in [7]; 72.9 µM (active) and 79.6 µM (active) in [8]; 10.3 µM (active) and 11.2 µM (active) in [9]; 36.5 µM (active) and 20 µM (active) in test [10]; 8.18 µM (active) and 17.8 µM (active) in test [12]; 32.6 µM (active) and 35.6 µM (active) in test [13].
In the case of `CCOP(=S)(OCC)SCSC(C)(C)C`, the Potency entry in [1], in [2], in [3], in test [4], in test [5] and in test [7] was “inactive” each time. Further, the Potency result in test [8], in test [9], in test [11] and in [14] was “inactive” in each case. The Potency in test [6] is 61.6 µM (active) and inactive; in [10] it was 40.2 µM (active) and 56.4 µM (active); in test [12] it was 9.01 µM (active) and 3.17 µM (active); in test [13], 32 µM (active) and 14.2 µM (active); in test [15] it was 39.9 µM (active); in test [16] it was 12.7 µM (active) and 7.1 µM (active).

The values are drawn from PubChem BioAssay (Tox21).
